# High-throughput results as filed in PubChem BioAssay.
# Abeta rescue: A-beta toxicity reversal in yeast | 0.063% of 410,000 active | AID 1347071 | Potency, µM (top dose mostly 46.1 µM), most hits filed as activators | yeast expressing A-beta42, growth rescue, OD600, 48 h; response scale: 0% DMSO, 100% iron-clioquinol control; further: nearly all actives have a fitted effect of over 55% in size
#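 Yeast growth medium received pinned compounds, then yeast cells expressing toxic A-beta were added; plates incubated at 30 C for 48 hr. Growth read as absorbance at 600 nm, normalized to DMSO and equimolar FeCl3 plus clioquinol controls.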
# aSyn yeast inh: inhibitors of alpha-synuclein toxicity in yeast; AID 652106; Potency, µM (series often up to 46.1 µM), actives largely listed as activators; Yeast expressing alpha-synuclein, growth rescue, BacTiter-Glo, 24 h; 0.14% of 370,000 active; further: nearly all actives have a fitted effect of over 65% in size
#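 Galactose-induced alpha-syn yeast (OD600=0.02, raffinose-pregrown) + pinned cpd, 24 hr, 30 deg C; growth by BacTiter-Glo luminescence. Growth restoration scores as activation.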
# FUS yeast rescue: rescues growth of FUS-expressing yeast; 0.24% of 390,000 active; S. cerevisiae FUS-expressing, growth rescue, OD600, 24 h; Potency, µM (series often up to 76.6 µM), hits mostly activators; further: nearly all actives have a fitted effect of over 55% in size
#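 Quantitative HTS measuring growth restoration of FUS-toxic yeast. Galactose-induced cells (OD 0.005) were exposed 24hr at 30C to compounds at several concentrations, then absorbance at 600 nm was recorded.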
# TDP43 rescue: rescues yeast growth from TDP-43 toxicity | AID 652104 | Potency, µM (titrated, usually from 46.1 µM), usual class: activators | TDP-43 expressing yeast growth rescue, BacTiter-Glo, 24 h | 1.8% of 410,000 active; further: nearly all actives have a fitted effect of over 50% in size
#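 Growth rescue of TDP-43-toxic yeast measured as ATP luminescence (BacTiter-Glo). Cells grown to mid-log in raffinose, induced in galactose at OD600=0.02, exposed to compound 24 hr at 30 deg C.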
# A number is an active result; – = inactive; ? = inconclusive; · = not tested or not shown; ! = not active in a repeat. A selection: hits, their analogues and other compounds. The true share with any hit is near 2.1%. The call rests on the fitted dose curve; in most records, active means well fitted curve in the direction sought with a large enough effect; inconclusive means small, poorly fitted or top-dose-only effect, or another doubt; inactive means no such curve, though single readings can be large; an effect the other way counts as inactive or inconclusive.
SMILES,Abeta rescue,aSyn yeast inh,FUS yeast rescue,TDP43 rescue
CCOC(=O)Nc1nc(-c2ccc(Cl)cc2Cl)cs1,–,–,·,11µM
O=c1oc2cc(O)ccc2cc1-c1ccccc1,·,–,–,16µM
Nn1cnc2c(c1=O)C1(CCCCC1)Cc1ccccc1-2,–,–,·,10µM
Cc1cccc(CNC(=O)Cc2csc3ccccc23)c1,–,20µM,–,?
CCOC(=O)N1C(=O)C[C@](Sc2ccc(OC)cc2)(C(=O)N(C)C)[C@H]1c1ccc(OC)cc1,·,·,–,·
Cc1ccc(-c2noc(C3CCCN(C(=O)c4ccccc4Br)C3)n2)cc1 (stereo not given),–,–,–,13µM
CC(=O)N1CCCN(C(=O)C2CCN(c3ncnc4c3sc3cccc(F)c34)CC2)CC1,·,·,–,·
CCN(CC)C(=O)O[C@H]1CC[C@@]23CCCN2C(=O)CCC[C@H]3C1,·,·,–,·
CCCC1CCC2(CC1)CCC2OC(=S)Nc1ccccc1Br (stereo not given),·,·,–,·
COc1cccc(N2CCN(C(=O)CCSCc3ccccc3F)CC2)c1,–,–,–,15.8µM
COc1cccc(N2CCN(C(=O)CN3CCSc4ccccc43)CC2)c1,?,–,–,14.1µM
CCOc1ccc(CCNC(=O)Cn2nc(-c3ccc(C)cc3)ccc2=O)cc1OCC,–,·,–,–
COC(=O)c1ccccc1NC(=O)c1c(Br)cnn1C,–,–,–,–
CCOc1nc(C#N)nc(N(c2ccccc2)c2ccccc2)n1,·,–,·,·
CN1CCSc2ccc(C(=O)NCc3cccc(Br)c3)cc21,–,–,–,16µM
CCOC(=O)[C@]12CCCCC/C=C\1N(Cc1ccc(OC)cc1)C(=O)[C@H]2CC(=O)N1CCSCC1,·,·,–,·
CCOC(=O)[C@@H]1[C@H]2COc3ccc(Br)cc3[C@@H]2N2C(=O)N(c3ccccc3)C(=O)[C@@]12C,–,?,–,35.5µM
NNC(=O)c1ccc(COc2ccc3c(c2)CCC3)cc1,–,–,?,–
Cc1c[nH]c2cccc(-c3ccc(OCc4ccccc4)cc3)c12,·,·,–,·
Cc1nc(-c2cccnc2)sc1C(=O)Nc1cccc(C(F)(F)F)c1,–,–,–,13µM
O=C1CCCCC1C(Nc1ccc(Cl)cc1)c1ccccc1 (stereo not given),–,–,–,?
CCC1CCc2c(sc(NC(=O)c3ccco3)c2C(N)=O)C1 (stereo not given),–,–,–,12.6µM
O=C(CCSc1ccc(Br)cc1)c1ccc(O)cc1,–,–,–,11.2µM
COc1c(F)cccc1C1=CC(=O)C[C@H](c2ccc(F)cc2)C1,–,–,–,17.8µM
Cn1nnc(NC(=S)NC(=O)c2cccs2)n1,–,–,–,–
SMILES,Abeta rescue,aSyn yeast inh,FUS yeast rescue,TDP43 rescue
COc1cc(OC)cc(C(=O)NC(=S)NNC(=O)[C@H]2C[C@@H]2c2ccccc2)c1,?,–,–,–
CCN(Cc1ccccc1)C(=O)C1C2C=CC3(CN(Cc4ccccc4)C(=O)C13)O2 (stereo not given),·,·,–,·
COc1cccc(/C=N\N2CCN(c3ccc(C)cc3)CC2)c1O,·,·,–,·
O=C([C@@H]1C[C@H]1c1ccccc1)N1CC[C@H]2[C@H](CCCN2Cc2ccccc2)C1,·,·,–,·
C#CCOc1c(Br)cc(/C=C2/C(=O)ON=C2C)cc1OCC,?,–,–,16µM
CCOc1ccccc1C(=O)NCc1nc2cccnc2n1Cc1ccc(C)cc1,–,·,–,16µM
Clc1ccc(C[n+]2csc3ccccc32)cc1,–,–,·,25µM
COc1ccc(NC(=O)COc2ccccc2C(=O)Nc2ccccc2)cc1,·,–,·,·
COc1ccccc1NC(=S)N(Cc1ccccc1)Cc1ccccn1,?,–,–,22µM
O=C(COc1ccccc1)Nc1sc2c(c1C(=O)Nc1ccccc1)CCCCC2,–,·,–,–
CCN(C(=O)C1CCCN(c2ncnc3c2nc2n3CCCCC2)C1)c1cccc(C)c1 (stereo not given),–,·,–,14.1µM
Cc1ccc(NC(=O)c2cnn3c(C(F)F)cc(-c4ccccc4)nc23)cc1F,–,·,–,–
O=S(=O)(c1ccc(Oc2ccc(Br)cc2)cc1)N1CCOCC1,–,–,–,25.1µM
Cc1ccc(C(=O)/C=C/Nc2ccccc2C(N)=O)o1,–,11.2µM,–,–
Cc1cc(C(=O)CSc2nnc(-c3ccncc3)n2-c2ccccc2)c(C)n1C,–,–,32µM,–
O=C(COC(=O)c1ccc2ncsc2c1)NC(=O)C1CCCCC1,·,–,·,·
Cc1cc(C)nc(Nc2ccc(F)cc2)n1,–,–,–,25µM
O=c1c2ccccc2n(Cc2ccccc2)n1[C@@H](Cc1ccccc1)Cn1cc(-c2ccc(-c3ccccc3)cc2)nn1,·,·,–,·
Cc1ccc(C)c(Nc2nc(NCc3ccco3)nc3nccnc23)c1,·,–,·,·
CCCC/C=C1/[C@H](CC)N(C)C2=N[C@@H](c3ccccc3)CC(=O)N21,·,·,–,·
Cc1c(C(=O)N(C)c2ccccc2)sc2nc(-c3ccc(F)cc3)cn12,–,·,–,35.5µM
CCOC(=O)c1cnc(SC2CC(=O)N(c3ccccc3)C2=O)nc1N (stereo not given),–,–,–,–
C#CCOCCOCCOCCNc1nc(N2CCN(C(=O)CCCCCCCCCCNC(=O)[C@H](CCCCN)n3cc(C)nn3)CC2)nc(N2CCN(C(=O)CCCCCCCCCCNC(=O)[C@H](CCCN=C(N)N)n3cc(C[C@@H](C)CC)nn3)CC2)n1,–,–,?,?
Cc1cccc(N2CCN(C(=O)CS(=O)(=O)Cc3nc(-c4ccccc4F)oc3C)CC2C)c1 (stereo not given),–,–,32µM,–
Cc1ccc(C2CC(=O)Nc3c2ccc2ccccc32)cc1[N+](=O)[O-] (stereo not given),–,–,–,25.1µM
SMILES,Abeta rescue,aSyn yeast inh,FUS yeast rescue,TDP43 rescue
O=C(COc1ccc2c3c(c(=O)oc2c1)CCC3)N1CCN(c2ccc(F)cc2)CC1,–,–,–,32µM
N#Cc1ccc(/C=C2\CC3(OC(=O)C4CCCCC4)CCCN2C3)cc1 (stereo not given),·,·,–,·
CSc1ccccc1-n1nnnc1SCc1ccccc1,–,–,–,12.6µM
O=C(c1noc2c1CCCCC2)N1CCN(c2ccc(Cl)cc2)CC1,–,·,–,–
Cc1ccccc1CSc1nnc(-c2ccncc2)o1,–,–,–,14.1µM
CCSc1cc(C)nc2ncnn12,–,–,–,–
CC(C)CN(C(=O)c1ccc(=O)n(C)n1)c1nc2ccccc2s1,–,–,–,15.8µM
CCCCCCSc1cc(C)nc2ncnn12,–,–,–,25.1µM
COc1ccccc1CC(=O)Nc1nc(-c2ccc(F)c(F)c2)cs1,–,–,–,17.8µM
CCCCCCCCN1C(=O)[C@H](CC(=O)N2CCN(C(=O)OCC)CC2)C[C@@]2(C(=O)OCC)CCCC=C12,–,–,?,25.1µM
CC(NS(=O)(=O)OCC(Cl)(Cl)Cl)c1ccc(C(C)(C)C)cc1 (stereo not given),–,–,–,–
CCCCNC(=O)C[C@@H]1C[C@@]2(C(=O)OCC)CCCC=C2N(CCC2=CCCCC2)C1=O,–,–,–,35.5µM
CCN(C(=O)c1cc2c(=O)n3cccc(C)c3nc2s1)C1CCCCC1,–,–,–,?
